# In PubChem BioAssay (NCI):
# The panel holds about 83,000 compounds, 20% with a hit somewhere; the sample as a whole holds those more often.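 Negative percent growth values reflect cell death: -40 means 40% of the cells present at the start died, and -100 means all died.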 Values without a mark were called inactive. Activity calls are given as the source filed them. Rule for the calls: active = growth percent below 10; inactive = the rest.
# Assays:
# Assay in all cases: NCI-60 one-dose screen, 48 h (100 = growth as untreated, 0 = no growth, -100 = all killed)
# NCI-H226 lung = conditions: 10 µM unless noted
# NCI-H322M lung = conditions: 10 µM unless noted
# NCI-H460 lung = conditions: 10 µM unless noted
# HOP-92 NSCLC = conditions: 10 µM
# NCI-H522 lung = conditions: 10 µM
# A549/ATCC NSCLC = conditions: 10 µM unless noted
# 786-0 renal = conditions: 10 µM unless noted
# COLO 205 colon = conditions: 10 µM unless noted
# DU-145 prostate = conditions: 10 µM unless noted
# K-562 leukemia = conditions: 10 µM unless noted
# MALME-3M melanoma = conditions: 10 µM unless noted
# MDA-MB-231 breast = conditions: 10 µM unless noted
# RXF 393 renal = conditions: 10 µM unless noted
# SF-268 CNS = conditions: 10 µM unless noted
# SF-295 CNS = conditions: 10 µM unless noted
# SF-539 CNS = conditions: 10 µM unless noted
# UACC-257 melanoma = conditions: 10 µM unless noted
# M14 melanoma = conditions: 10 µM unless noted
# HOP-62 NSCLC = conditions: 10 µM unless noted
SMILES,growth (NCI-H226 lung) [%],growth (NCI-H322M lung) [%],growth (NCI-H460 lung) [%],growth (HOP-92 NSCLC) [%],growth (NCI-H522 lung) [%],growth (A549/ATCC NSCLC) [%],growth (786-0 renal) [%],growth (COLO 205 colon) [%],growth (DU-145 prostate) [%],growth (K-562 leukemia),growth (MALME-3M melanoma) [%],growth (MDA-MB-231 breast),growth (RXF 393 renal),growth (SF-268 CNS) [%],growth (SF-295 CNS) [%],growth (SF-539 CNS) [%],growth (UACC-257 melanoma) [%],growth (M14 melanoma),growth (HOP-62 NSCLC) [%]
COc1cc(NC(=O)CSc2nc3ccc(Cl)cc3c(=O)n2-c2ccc(F)cc2)cc(OC)c1OC,83.2,86.9,91.3,36,79.5,83.8,75.2,107,96.9,80.5%,85.8,64.7%,80.2%,79.8,80,98.4,97.4,,
COC(=O)c1ccc2[nH]c(O)c(C(=Nc3ccc(N(C)C(=O)CN4CCN(C)CC4)cc3)c3ccc(CCO)cc3)c2c1,57,66.5,74.6,66.6,33.3,95.4,44.2,18.1,80.4,8.34% (active),19,31.2%,30%,29.6,93.2,28,77.6,57.3%,
CCC(C)CC(N)O (stereo not drawn),98,116,108,,,106,105,109,114,108%,130,116%,91.8%,108,99.4,107,102,103%,122
CC(=O)OCC1O[C@@H](OC(C)=O)[C@@H](NC(=O)NS(=O)(=O)c2ccccc2)C(OC(C)=O)[C@@H]1OC(C)=O (stereo partly drawn),99.7,98.7,117,97.9,96,106,98.3,120,108,94.6%,103,105%,108%,100,94.4,97.2,118,108%,
COC(=O)CC(=O)C(=O)OC,97.7,107,104,,,104,95.2,114,108,101%,107,115%,104%,97.4,,102,102,100%,
O=C(c1ccccc1)c1ccccc1-c1ccccc1,71.8,65.6,15.1,,,38.3,37.8,22.6,51.1,14.5%,49.4,42.1%,,45.4,17.1,20.4,55.4,0.878% (active),32.5
CC(=O)Oc1cc2ccccc2cc1C(C)C,101,115,99,,,,101,112,126,117%,111,117%,102%,111,96.8,95,,106%,104
N#Cc1c2cccnc2c2nnc3cc(Cl)c(Cl)cc3n12,79.6,44.5,34.2,,,83,81.2,85.8,36.4,5.64% (active),25.6,2.64% (active),-3.12% (active),16.8,80.8,35.1,73.1,78.1%,26.1
